# Screens from PubChem.
# The list is not random: actives were taken first. Their share in the collection is about 2.2%.
# Nrf2 inh – Nrf2 qHTS screen for inhibitors; A549 ARE-Fluc reporter, luciferase luminescence, 18-24 h; Potency, µM (highest dose often 46 µM), hits mostly inhibitors; 360,000 compounds, 2.1% hits; further: nearly all actives have a fitted effect of over 60% in size
#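 Reporter: ARE-Fluc in A549. Exposure: 18-24 h, 37 °C, 5% CO2, 5% FBS OPTI-MEM. Readouts: fluorescent cytotoxicity (CellTiter-Fluor), then luminescent Nrf2 signal after BugLite.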
# PI4K2A inh – qHTS for small molecular inhibitors of PI4K2A. 420,000 compounds, 0.13% hits. activity change, negative = inhibition, % at 76.9 µM. purified PI4K2A, ADP-Glo luminescence, 1 h; active compounds read low. AID 1346378, 2018. Phosphatidylinositol 4-kinase type 2-alpha (Homo sapiens), Q9BTU6; in the data active means activity change below about -50%; inconclusive means mostly about -30% to -49%
# Target sequence (Q9BTU6 whole entry, looked up): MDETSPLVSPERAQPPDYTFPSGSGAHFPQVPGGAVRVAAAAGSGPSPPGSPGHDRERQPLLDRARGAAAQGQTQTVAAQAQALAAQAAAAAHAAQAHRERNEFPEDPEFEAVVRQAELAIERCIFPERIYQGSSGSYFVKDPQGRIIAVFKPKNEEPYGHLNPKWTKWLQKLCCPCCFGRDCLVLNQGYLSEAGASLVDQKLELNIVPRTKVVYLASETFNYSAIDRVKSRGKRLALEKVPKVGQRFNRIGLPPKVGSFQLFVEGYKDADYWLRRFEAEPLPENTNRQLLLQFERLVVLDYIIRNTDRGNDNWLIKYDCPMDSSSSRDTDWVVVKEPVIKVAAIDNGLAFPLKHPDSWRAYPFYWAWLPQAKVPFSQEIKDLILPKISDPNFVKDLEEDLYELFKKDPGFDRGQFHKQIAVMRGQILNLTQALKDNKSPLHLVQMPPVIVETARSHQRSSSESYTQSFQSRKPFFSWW
#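 ADP-Glo luminescence measured ADP generated by PI4K2A enzyme (4 ug/mL before mixing) with 1.2 mM PI substrate (pre-mix) and 300 microM ATP (pre-mix). Tris pH7.5 buffer with MgCl2, Triton X-100; 1 h reaction at ambient temperature.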
# GALK inhibitor – qHTS Assay for Inhibitors of Human Galactokinase (GALK); P51570; Purified GALK, Kinase-Glo residual ATP luminescence; Potency, µM (titrated, usually from 57.5 µM), actives largely listed as inhibitors; 270,000 compounds, 0.007% hits
#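 Luminescence from leftover ATP (Ultra-Glo luciferase/luciferin) served as read-out after a 1 h room-temperature reaction of 5 nM GALK with 35 uM ATP and 100 uM galactose.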
# Nrf2 ARE act – qHTS of Nrf2 Activators; AREc32 ARE-luciferase reporter (MCF7-derived line), luminescence, 24 h; Potency, µM (highest dose often 46.1 µM), most hits filed as activators; 410,000 compounds, 0.31% hits; further: nearly all actives have a fitted effect of over 65% in size
#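 ARE-driven firefly luciferase activity in AREc32 cells measured after a 24 hr compound exposure at 37 deg C, using Steady-Glo reagent and a 30 min room-temperature hold.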
# A549 viability – Nrf2 qHTS screen for inhibitors: counterscreen for cytotoxicity. AID 504648, 2011. 390,000 compounds, 0.16% hits. Potency, µM (top dose mostly 46 µM), hits mostly inhibitors. A549 ARE-Fluc cells, CellTiter-Fluor viability, 18-24 h
#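 A549 ARE-Fluc cells in 5% FBS OPTI-MEM, 5000 cells/well, rested 2 h then exposed to compounds in concentration-response for 18-24 h at 37 °C. Viability by CellTiter-Fluor fluorescence (Ex 405/Em 525) after 30 min; luciferase luminescence (BugLite, 15 min, RT) read afterwards.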
# miR-21 act – qHTS Assay for Modulators of miRNAs and/orActivators of miR-21; HeLa miR-21 FLuc reporter, luciferase, 48 h; Potency, µM (series often up to 38.3 µM), usual class: activators; 340,000 tested, under 10 active; AID 2288, 2010;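 further: miR-21 action dims this reporter so a rising signal means less miR-21 action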
#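 Luminescence from a firefly luciferase reporter carrying a miR-21 binding site downstream, stably expressed under a CMV promoter in HeLa cells that make miR-21 endogenously, reports miRNA modulation after 48 h compound exposure up to approximately 40uM final.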
# A number is an active result; . = inactive; ? = inconclusive; / = no result shown; ! = a repeat was not active; [ ] = remark or other dose. Unless noted, the call rests on the fitted dose curve; in most records, active means well fitted curve in the direction sought with a large enough effect; inconclusive means small, poorly fitted or top-dose-only effect, or another doubt; inactive means no such curve, though single readings can be large; an effect the other way counts as inactive or inconclusive.
SMILES,Nrf2 inh,PI4K2A inh,GALK inhibitor,Nrf2 ARE act,A549 viability,miR-21 act
Cc1ccc2c(c1)S/C(=C\c1cccc[n+]1C)N2CCO,4.6µM,.,.,.,.,.
COc1ccc(C(=O)N2CCC(Oc3cccnc3)CC2)c(OC)c1,/,.,/,/,/,/
N=C(N)c1ccc(OCCCOc2ccc(C(=N)N)cc2)cc1,/,.,/,/,/,/
O=C(CSc1ccccc1)Nc1ccc(Cl)c(S(=O)(=O)N2CCOCC2)c1,23µM,.,/,.,.,/
Cn1cccc1/C=N/NC(=O)Cc1cccc2ccccc12,18µM,.,.,.,.,.
Cc1cc2[nH]c3c(=O)n(Cc4ccccc4F)ncc3c2s1,.,/,/,/,.,/
CCOc1ccc(-c2noc(CSc3nnc(Cc4ccccc4)n3-c3cccc(C)c3)n2)cc1,26µM,.,/,.,?,.
C#CC1(O)CC[C@H]2[C@@H]3CCC4=CCCC[C@@H]4[C@H]3CC[C@@]21C (stereo partly specified),/,.,/,/,/,/
Cc1ccc(CNC(=O)c2cc3c(C)nc4ccccc4c3o2)cc1,18µM,.,.,.,.,.
NC(=O)C1CCN(c2ccc(S(=O)(=O)N3CCC(Cc4ccccc4)CC3)cn2)CC1,1.6µM,.,.,.,.,.
Clc1ccc(-c2noc(CSc3nnc(Cc4cccs4)n3-c3ccccc3)n2)cc1,16µM,.,.,.,.,.
COc1ccc(NC(=O)c2cccc(Oc3ccccc3)c2)cn1,25.9µM,.,.,.,.,.
Cc1ccc(NC(=O)[C@@H]2CCCN2S(=O)(=O)c2cccc3cccnc23)c(C)c1,/,.,/,/,/,/
Cn1c(=O)c2cn(Cc3ccc(Cl)cc3)cc2n(C)c1=O,12µM,.,.,.,.,.
O=C(CSC1=NCCS1)c1ccc(Cl)cc1,13µM,.,.,.,.,.
COC(=O)Cc1ccc(NC(=O)c2ccc(C(C)(C)C)cc2)cc1,2.06µM,.,.,.,?,?
Cc1onc(-c2ccccc2)c1C(=O)NC(=S)NNC(=O)c1ccccc1O,?,.,.,.,.,?
COc1ccc(C=O)cc1COc1ccc(NC(C)=O)cc1,.,/,/,/,.,/
CC(=O)c1c(C)[nH]c(C(=O)OCC(=O)NCc2cccs2)c1C,15µM,.,/,.,.,/
O=S(=O)(c1ccc2c(c1)OCCO2)N1CCN(S(=O)(=O)c2cccc[n+]2[O-])CC1,.,/,/,/,.,/
CCN1CCN(C(=O)c2cc(COc3ccc4ncccc4c3)on2)CC1,20.6µM,.,.,.,.,.
COc1ccc2nc3cc(Cl)ccc3c(C#N)c2c1,?,.,.,.,.,.
CCNC(=O)Nc1cc(S(=O)(=O)Nc2ccc(OC)cc2)ccc1N1CCOCC1,4.1µM,.,/,.,.,/
CCOC(=O)C1=C(CN(C)Cc2ccccc2)NC(=O)NC1c1ccc(OC)cc1 (stereo unspecified),.,.,/,.,.,.
COc1ccc2cc(CN(CCO)C(=O)c3ccc(Br)cc3)c(=O)[nH]c2c1,20.6µM,.,.,.,.,.
SMILES,Nrf2 inh,PI4K2A inh,GALK inhibitor,Nrf2 ARE act,A549 viability,miR-21 act
CCN(c1ccccc1)S(=O)(=O)c1ccc(C(=O)Nc2nnc(C3CC3)o2)cc1,12µM,.,.,.,?,?
CCN(c1ccccc1)S(=O)(=O)c1ccc(C(=O)Nc2nnc(CSC)o2)cc1,12µM,.,.,.,?,?
OC1(Cc2ccccc2)CCN(c2ncnc3sccc23)CC1,/,.,/,/,/,/
C/C=C/C(=O)N1CCC(C(=O)NCC2COc3ccccc3O2)CC1 (stereo unspecified),/,.,/,/,/,/
COc1ccc(/C=C/C(=O)NCc2cn(C)nc2C)cc1COc1ccc(Br)cc1,18µM,.,.,.,.,.
O=C(Nc1ccc2c(c1)CCCN2C(=O)c1cccs1)c1c(F)cccc1Cl,26µM,.,.,.,.,.
Cc1ccc(NC(=O)CSc2nc(-c3ccco3)nc3cc(=O)[nH]n23)c(Cl)c1,.,.,.,.,.,.
COC1=CC(=O)c2c(ccc3ncnc(N)c23)C1=O,4.6µM,-58,/,.,7.3µM,/
CCCN1CCN(C(=O)c2cc(COc3ccc4ncccc4c3)on2)CC1,5.17µM,.,.,.,.,.
N#Cc1c(NC(=O)c2ccccc2Cl)n(Cc2ccccc2)c2nc3ccccc3nc12,16.4µM,-50.3,.,.,?,.
O=C1Cc2cc(S(=O)(=O)N3CCN(c4ccccc4)CC3)ccc2N1,.,.,/,.,.,.
CCCCNC(=O)c1ccc(N2CCOCC2)c(NS(=O)(=O)c2ccc(OC)cc2)c1,?,.,.,.,.,.
COc1ccc(CN(C)C(=O)CNC(=O)Cc2cccc3ccccc23)c(OC)c1OC,.,.,.,.,.,.
Cc1ccc(C(=O)Oc2ccc(C(O)CNC(C)(C)C)cc2OC(=O)c2ccc(C)cc2)cc1 (stereo unspecified),/,.,/,/,/,/
Cc1ccc(NS(=O)(=O)c2c(C)nc3sc(C)c(C)n3c2=O)cc1F,21µM,.,/,.,.,.
COc1cc(CNc2ccc(N3CCOCC3)cc2)ccc1OCC(=O)NC(C)(C)C,16µM,.,.,.,.,.
CC(=O)N1c2ccc(S(=O)(=O)N3CCN(c4cccc(Cl)c4)CC3)cc2CC1C (stereo unspecified),?,.,/,.,.,.
CC[N+](CC)(CC)CCOc1ccc(/C=C/c2ccccc2)cc1,15µM,.,/,.,.,/
Cc1ccc(Cn2ncc(Cl)c(Cl)c2=O)cc1,.,.,.,?,.,?
CCOC(=O)C1CCN(C(=O)Nc2ccc3nc(-c4ccco4)c(-c4ccco4)nc3c2)CC1,.,?,.,.,?,.
COc1cccc2c1C(=O)C=C(C)C2=O,.,.,.,.,.,?
COCc1nnc(NC(=O)c2ccc(S(=O)(=O)N(C)c3ccccc3)cc2)o1,?,.,.,.,.,.
CC[n+]1c(/C=C/c2ccc(OC(C)=O)c(OC)c2)ccc2ccccc21,?,.,.,.,21µM,.
OCCCc1nc2n(n1)C(c1ccccc1)C=C(c1ccc(F)cc1)N2 (stereo unspecified),?,-66,.,.,?,.
C=CCn1c(=NC(=O)c2ccc(S(=O)(=O)N3CCc4ccccc4C3)cc2)sc2cc(S(N)(=O)=O)ccc21,?,.,.,.,.,.
C/C(=N\Nc1ncnc2sc(C)c(C)c12)c1ccccn1,?,.,.,.,23.1µM,?
Cc1c(C#N)c(O)n(CCO)c(=O)c1N=Nc1ccc(S(N)(=O)=O)cc1,.,.,.,.,15µM,.
CCN1CCN(Cc2ccc(NC(=O)c3ccc(C)c(/C=C/c4cnc(Nc5cc(N6CCNCC6)nc(C)n5)cn4)c3)cc2C(F)(F)F)CC1,18.4µM,.,/,.,?,?
